Experimental data published in the supplement of paper PMC3334620.
The full ranking holds about 33,000 sequences; the median of “E-score (-0.5 to 0.5)” is about -0.0059, and the highest 2% start at about 0.26. Many of the other results were omitted from the sample, so the highest values are more common in it than they were.

The sequences below were run against T1, Cin5 (UniProt P40917) (assay: PBM E-score (8-mer binding enrichment) (E-score (-0.5 to 0.5)); higher = stronger / more preferred TF binding). Settings: protein concentration: 100 nM; construct: GST-full length.
T1 sequence: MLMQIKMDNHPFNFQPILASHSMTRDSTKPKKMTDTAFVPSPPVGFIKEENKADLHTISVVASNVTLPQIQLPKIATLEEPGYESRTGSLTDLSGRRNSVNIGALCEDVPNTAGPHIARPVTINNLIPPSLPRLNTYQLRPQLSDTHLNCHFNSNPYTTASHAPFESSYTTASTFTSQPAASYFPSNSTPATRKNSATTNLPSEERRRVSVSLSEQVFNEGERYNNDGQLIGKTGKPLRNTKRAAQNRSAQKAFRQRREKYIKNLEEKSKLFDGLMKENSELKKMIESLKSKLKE
Procedure, shortened: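 PURExpress in vitro transcription/translation supplied GST-tagged yeast transcription factors, either full-length or DNA-binding domain. Applied at about 100-200 nM to universal all-10-mer Agilent arrays double-stranded by primer extension, the bound protein was detected with fluorescent anti-GST. E-scores, modified Wilcoxon-Mann-Whitney statistics, were given by the Universal PBM Analysis Suite to ungapped eight-base words pooled with their reverse complements after masliner normalisation.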
With CCGACCGG the “PBM E-score” value was -0.211. With ATCAGTTG the “PBM E-score” value was 0.209. AGTAATTG was tested, and the “PBM E-score” value was 0.132. For GTATTAGA, the “PBM E-score” value was 0.234. For ATTGTCTC, the “PBM E-score” value was -0.017. With TGGAGCCA the “PBM E-score” value was -0.184. In the case of GAGTGCTA, the “PBM E-score” value is reported as 0.0563. In the case of ACATGTAG, the “PBM E-score” value is reported as 0.278. AAACTAGA was tested, and the “PBM E-score” value was -0.116. In the case of AACATTAA, the “PBM E-score” value is reported as 0.114. ATAGAATA was tested, and the “PBM E-score” value was 0.277. With CCCGGAGG the “PBM E-score” value was -0.377. CAGCTTAG was tested, and the “PBM E-score” value was 0.0588. With TACAAATA the “PBM E-score” value was 0.239. In the case of ATAACCAA, the “PBM E-score” value is reported as 0.258. With GTGCTAAA the “PBM E-score” value was 0.00722. AGGATCCA was tested, and the “PBM E-score” value was -0.0524. With ACGTAACC the “PBM E-score” value was 0.262. In the case of ATTATCCC, the “PBM E-score” value is reported as 0.151. CGTAATCC was tested, and the “PBM E-score” value was 0.383. For CTACTTCA, the “PBM E-score” value was -0.0153. In the case of GTAATTAA, the “PBM E-score” value is reported as 0.13. With GTTACGTA the “PBM E-score” value was 0.305. With AAGTAACG the “PBM E-score” value was -0.0154. For CTTTGTAA, the “PBM E-score” value was 0.115. For ATCGTAAC, the “PBM E-score” value was 0.0852. With CGCTTAGA the “PBM E-score” value was -0.0919. GATAATAA was tested, and the “PBM E-score” value was 0.199. AATTGGGG was tested, and the “PBM E-score” value was 0.0653. ATTCATTA was tested, and the “PBM E-score” value was 0.122. With CAGCCGCC the “PBM E-score” value was -0.0669. With CTATGAAA the “PBM E-score” value was 0.0722. For AAGGATAG, the “PBM E-score” value was 0.0333. In the case of AAATATTA, the “PBM E-score” value is reported as 0.315. With CTAACGAA the “PBM E-score” value was -0.0791. CAATGAAA was tested, and the “PBM E-score” value was 0.0978. For AAAGTGAA, the “PBM E-score” value was 0.258. For CGAGTTCA, the “PBM E-score” value was -0.0225. With CAATATTG the “PBM E-score” value was 0.205. With AGATTCTC the “PBM E-score” value was 0.0336. With GACGTAAA the “PBM E-score” value was 0.103. For CTTACTAC, the “PBM E-score” value was 0.202. With GCTGTTCC the “PBM E-score” value was -0.0338. In the case of CCATGTAG, the “PBM E-score” value is reported as -0.00831. In the case of ATAATATC, the “PBM E-score” value is reported as 0.221. With CAAGCAGA the “PBM E-score” value was 0.0983. In the case of AGTATTCA, the “PBM E-score” value is reported as 0.165. With AAAAGAAT the “PBM E-score” value was 0.257. For CAATATTC, the “PBM E-score” value was 0.102. In the case of TTCCGGAA, the “PBM E-score” value is reported as 0.248. CAATAATC was tested, and the “PBM E-score” value was 0.233. With CCCTGTTC the “PBM E-score” value was -0.265. AGTGGAAA was tested, and the “PBM E-score” value was 0.0448. In the case of GGAGGGGA, the “PBM E-score” value is reported as -0.0844. In the case of ACTACTAC, the “PBM E-score” value is reported as 0.00444. GGATCAGA was tested, and the “PBM E-score” value was -0.042. GAACGTTA was tested, and the “PBM E-score” value was -0.104. With GACATAGC the “PBM E-score” value was 0.0934. In the case of CTTACTAA, the “PBM E-score” value is reported as 0.313. In the case of ATTACTGA, the “PBM E-score” value is reported as 0.108. For TATAATCA, the “PBM E-score” value was 0.342. ACCGCTCG was tested, and the “PBM E-score” value was -0.0731. In the case of CACTGCCA, the “PBM E-score” value is reported as -0.0785. AACTTTTC was tested, and the “PBM E-score” value was 0.0286. CTATAACC was tested, and the “PBM E-score” value was -0.144. For CATGGATC, the “PBM E-score” value was -0.00694. For AACCTGAC, the “PBM E-score” value was 0.131. For AATAATAG, the “PBM E-score” value was 0.198. With ATATAAAG the “PBM E-score” value was 0.137. In the case of TAGATGCA, the “PBM E-score” value is reported as 0.0348. With AGAGGAGC the “PBM E-score” value was -0.233. With GGACTAAC the “PBM E-score” value was -0.232. In the case of ATAAATAT, the “PBM E-score” value is reported as 0.226. In the case of TCCAGGAA, the “PBM E-score” value is reported as -0.0393. For ATTAACAC, the “PBM E-score” value was 0.271. TAACGGAA was tested, and the “PBM E-score” value was 0.322. In the case of CTTATTGA, the “PBM E-score” value is reported as 0.125. GAGCGGCC was tested, and the “PBM E-score” value was -0.239. With CCCTAAGC the “PBM E-score” value was -0.145. In the case of CGGGATTA, the “PBM E-score” value is reported as 0.294. For CGTAGAGC, the “PBM E-score” value was -0.0105. With GAATGAGA the “PBM E-score” value was 0.115. With CAATACAC the “PBM E-score” value was 0.00745. With CATATGTA the “PBM E-score” value was 0.172. ATGCTTTA was tested, and the “PBM E-score” value was -0.0364. GTGACACA was tested, and the “PBM E-score” value was 0.096. In the case of CCACAGAC, the “PBM E-score” value is reported as -0.0305. In the case of ACTATTTC, the “PBM E-score” value is reported as 0.228. For CAATTCCC, the “PBM E-score” value was 0.112. In the case of CGGAGTGA, the “PBM E-score” value is reported as 0.0979. With AAATTCTC the “PBM E-score” value was -0.0624. ATTAGGTA was tested, and the “PBM E-score” value was 0.271. In the case of AGACTTAA, the “PBM E-score” value is reported as -0.139. For GCATAAGA, the “PBM E-score” value was 0.0468. With CACGCGAC the “PBM E-score” value was -0.0294. With AACCAAAA the “PBM E-score” value was 0.204. For CGCTTACA, the “PBM E-score” value was 0.315. CTGACGTA was tested, and the “PBM E-score” value was 0.278. With AAACCGCC the “PBM E-score” value was 0.0261. For CTAAGCTA, the “PBM E-score” value was 0.162. For GTTACGAA, the “PBM E-score” value was 0.16. ACCGGCGC was tested, and the “PBM E-score” value was 0.0762. GGGCTAGA was tested, and the “PBM E-score” value was -0.149. For AGCTATTG, the “PBM E-score” value was 0.01. In the case of ATCAACGA, the “PBM E-score” value is reported as 0.0637. In the case of TATAGCAA, the “PBM E-score” value is reported as 0.134. In the case of AAGGGTGA, the “PBM E-score” value is reported as -0.0502. GGGCGAAA was tested, and the “PBM E-score” value was 0.0331. AGCTTACA was tested, and the “PBM E-score” value was 0.351. In the case of CTCTTGGC, the “PBM E-score” value is reported as -0.112. ATAAGCAG was tested, and the “PBM E-score” value was 0.33. In the case of CCTTCATA, the “PBM E-score” value is reported as 0.0109. In the case of CTGATTAA, the “PBM E-score” value is reported as 0.108. For AGTACATC, the “PBM E-score” value was 0.0156. For AACTATAC, the “PBM E-score” value was 0.0815. CATGATTA was tested, and the “PBM E-score” value was 0.321. CCCCGGGA was tested, and the “PBM E-score” value was 0.0124. ACATGGCT was tested, and the “PBM E-score” value was -0.0786. ATCCGGCA was tested, and the “PBM E-score” value was 0.0463. ATGATAGA was tested, and the “PBM E-score” value was -0.0131. GCAATACA was tested, and the “PBM E-score” value was 0.274. With CTGCCAAA the “PBM E-score” value was -0.065. For AAGCAAGC, the “PBM E-score” value was 0.0852. With CAAACTAA the “PBM E-score” value was 0.266. For AGGATATA, the “PBM E-score” value was 0.152. With GATATGGA the “PBM E-score” value was 0.244. With AGTAATAC the “PBM E-score” value was 0.2. In the case of CCTACAGG, the “PBM E-score” value is reported as -0.33. With GCTGATTA the “PBM E-score” value was 0.279. ACTTAATA was tested, and the “PBM E-score” value was 0.26. For ACCAATGC, the “PBM E-score” value was 0.0593. In the case of ATGCTTTC, the “PBM E-score” value is reported as 0.155. In the case of GAGCTTTA, the “PBM E-score” value is reported as -0.0441. In the case of GTTTGGTA, the “PBM E-score” value is reported as 0.296. For GTGTATTA, the “PBM E-score” value was 0.273. In the case of GCAGCACA, the “PBM E-score” value is reported as 0.00715. For AAATTATC, the “PBM E-score” value was 0.278. In the case of CAGCTCCC, the “PBM E-score” value is reported as -0.305. AAATGAAA was tested, and the “PBM E-score” value was 0.266. For ATGATGAA, the “PBM E-score” value was 0.258. With GTTACCAA the “PBM E-score” value was 0.0591. In the case of ATTTTTCC, the “PBM E-score” value is reported as -0.0233. GCCCACCC was tested, and the “PBM E-score” value was 0.191. TATTAACA was tested, and the “PBM E-score” value was 0.195. ACCTAATC was tested, and the “PBM E-score” value was 0.311. CATCGATA was tested, and the “PBM E-score” value was 0.258. With GCAATATA the “PBM E-score” value was 0.185. In the case of ATACGCAA, the “PBM E-score” value is reported as 0.217. For CACTAATA, the “PBM E-score” value was 0.158. With GTACTTCA the “PBM E-score” value was 0.279. For ACTACTAT, the “PBM E-score” value was 0.26. For CATCCCGA, the “PBM E-score” value was 0.0504. With ATTGTGAC the “PBM E-score” value was 0.0953. With ACTATTAC the “PBM E-score” value was 0.224. For CCCGATAG, the “PBM E-score” value was -0.0593. In the case of AACCCATT, the “PBM E-score” value is reported as 0.114. In the case of GTTGCTGA, the “PBM E-score” value is reported as 0.12. With CTCTATAC the “PBM E-score” value was -0.0333. GATTGGAA was tested, and the “PBM E-score” value was -0.0265. With ATTGTCGC the “PBM E-score” value was 0.0313. With CTAGATAA the “PBM E-score” value was 0.0277. For AGTCTTAT, the “PBM E-score” value was 0.158. For AGGAACGA, the “PBM E-score” value was -0.244. With ATATTACA the “PBM E-score” value was 0.209. For AAGATTCT, the “PBM E-score” value was -0.106. In the case of ATCAATTA, the “PBM E-score” value is reported as 0.317. In the case of CTTTGATA, the “PBM E-score” value is reported as 0.116. In the case of GAGCCACC, the “PBM E-score” value is reported as -0.354. In the case of CAATTATG, the “PBM E-score” value is reported as 0.141. For CAGGTACC, the “PBM E-score” value was -0.324. In the case of TCACATAA, the “PBM E-score” value is reported as 0.31. With CCGGGACG the “PBM E-score” value was -0.162.
